Source: PubChem (The Scripps Research Institute Molecular Screening Center)
A selection: hits, their analogues and other compounds. The true share with any hit is near 3.5%.
FBW7 act – FBW7 E3 ligase activators, primary screen, biochemical, AlphaScreen, human. AlphaScreen FBW7–phospho-cyclin E peptide binding, activator screen. normalized activity (activation), % at 26.1 µM. F-box/WD repeat-containing protein 7 (Homo sapiens), Q969H0. 650,000 compounds, 0.13% hits; in the data active means normalized activity above about 1.9%;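 further: purified mutant Fbw7 with reduced substrate affinity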
Target sequence (Q969H0 whole entry, looked up): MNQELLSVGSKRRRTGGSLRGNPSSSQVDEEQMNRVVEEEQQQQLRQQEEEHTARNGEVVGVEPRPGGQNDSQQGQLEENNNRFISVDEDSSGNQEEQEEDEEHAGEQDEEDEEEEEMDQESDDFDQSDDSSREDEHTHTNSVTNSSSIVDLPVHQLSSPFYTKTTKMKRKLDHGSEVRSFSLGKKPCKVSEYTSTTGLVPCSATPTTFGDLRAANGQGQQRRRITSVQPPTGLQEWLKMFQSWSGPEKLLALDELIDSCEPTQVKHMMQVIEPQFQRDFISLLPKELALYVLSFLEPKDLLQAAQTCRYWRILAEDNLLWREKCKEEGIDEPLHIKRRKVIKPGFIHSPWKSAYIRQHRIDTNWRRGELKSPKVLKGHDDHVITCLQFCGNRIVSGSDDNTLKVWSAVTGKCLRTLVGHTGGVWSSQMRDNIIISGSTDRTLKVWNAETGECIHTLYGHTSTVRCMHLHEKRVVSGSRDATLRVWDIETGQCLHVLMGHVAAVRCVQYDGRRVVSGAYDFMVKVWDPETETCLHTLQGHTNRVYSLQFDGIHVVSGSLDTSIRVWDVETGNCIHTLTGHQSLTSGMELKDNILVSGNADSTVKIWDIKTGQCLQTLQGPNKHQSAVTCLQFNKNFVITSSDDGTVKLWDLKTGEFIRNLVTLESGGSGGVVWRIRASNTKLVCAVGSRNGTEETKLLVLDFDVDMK
MITF inh – MITF inhibitors, primary screen, biochemical, AlphaScreen, human | Microphthalmia-associated transcription factor (Homo sapiens), O75030 | AlphaScreen MITF homodimerization, bead proximity signal | inhibition, % at 2.6 µM | 650,000 compounds, 0.91% hits | AID 1259374, 2018; in the data active means inhibition above about 50%;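 further: 0% = vehicle wells with protein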
GPR151 activ – activators of human GPR151, primary screen, cell-based, PathHunter beta-arrestin, luminescence; PathHunter beta-arrestin GPR151 cells; AID 1508602, 2020; 650,000 compounds, 1% hits; activation, % at 11.2 µM; in the data active means activation above about 4.9%;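 further: 0% = median of compound wells and 100% = cells with positive control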
TEAD-YAP inh – TEAD-YAP interaction inhibition, primary screen, TEAD-YAP interaction inhibitor project, luminescence, HEK-TIYL cells; inhibition, % at 9.12 µM; TEAD-Gal4/YAP UAS-luciferase luminescence; 640,000 compounds, 1.4% hits; AID 1259422, 2018; in the data active means inhibition above about 32%;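 further: 0% = median of test compound wells and 100% = reference inhibitor wells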
MITF inh conf – MITF inhibitors, retest of hits, confirmation, biochemical, AlphaScreen, triplicate; shares compounds with MITF inh; AlphaScreen MITF homodimerization, biotin/His-MITF beads; inhibition, % at 2.6 µM; 4,700 compounds, 16% hits; AID 1259372, 2018;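 active means inhibition above a cutoff derived from the DMSO control wells, cut at about 28% in these data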;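 further: 0% = MITF dimer wells with DMSO only; inhibitors lower the bead chemiluminescence by keeping MITF from dimerizing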
AlphaScreen DR – AlphaScreen optical interference compounds, dose response, counter-screen, biochemical, HTS; shares compounds with MITF inh; AlphaScreen optical interference counterscreen, cell-free; 480 compounds, 6% hits; IC50, µM; AID 1259373, 2018; call rule not given here
AlphaScreen intf2 – AlphaScreen optical interference compounds, counter-screen for MITF inhibitor project, biochemical, triplicate. 4,700 compounds, 7.6% hits. inhibition, % at 2.6 µM. LysRS AlphaScreen counterscreen, signal interference. shares compounds with MITF inh;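 active means inhibition above a cutoff derived from the DMSO control wells, cut at about 30% in these data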
The depositor's hits bear a star; · = no result shown.

SMILES	FBW7 act	MITF inh	GPR151 activ	TEAD-YAP inh	MITF inh conf	AlphaScreen intf2	others
CC(C)N1CCN(C(=O)c2ccncc2)CC1	0	78*	-1	1	-3	0
CC1=NN(c2ccc(S(N)(=O)=O)cc2)C(=O)/C1=C\c1ccc(-c2ccc([N+](=O)[O-])cc2Br)o1	0	10	1	-2	·	·
CN(C)CCCN(CCCN(C)C)Cc1cccc(C(F)(F)F)c1	0	57*	2	6	-6	-4
Cc1ccc(NC(=O)Nc2nnc(N3CCCC3)s2)cc1Cl	0	-4	3	-5	·	·
COc1cccc(CN2CCC(N3CC(C)OC(C)C3)CC2)c1OC (configuration not stated)	0	87*	1	-5	-22	-3
O=C(c1ccccc1F)N1CCN(Cc2ccc3c(c2)OCO3)CC1	0	51*	-1	15	-1	-5
CCc1cccc(CC)c1-n1c(CNC(=O)COc2ccccc2)n[nH]c1=S	0	3	-1	-9	·	·
CN(C)c1ccc(C(=O)N2CCOCC2)cc1	1	7	-1	5	·	·
O=C(NCc1ccc2c(c1)OCO2)c1cc(-c2ccccc2Cl)nc2ccccc12	0	7	0	19	·	·
CC1CCC(N2CCN(Cc3ccccn3)CC2)CC1 (configuration not stated)	1	64*	-2	12	0	3
O=C(NCc1ccc2c(c1)OCO2)c1ccc(OCC(=O)C2CC2)cc1	0	-3	2	-3	·	·
O=C(O)c1cc2c([nH]c1=O)CCCC2	0	6	1	1	·	·
CCc1ccc(CNc2ccc(N3CCOCC3)c(C(=O)O)c2)cc1	0	52*	0	-4	0	15
COc1cc(C(=O)Nc2ccccc2)c2ccccc2n1	0	5	0	24	·	·
CCN1C(=O)/C(=C/c2ccc(-c3ccc([N+](=O)[O-])cc3)o2)NC1=S	0	52*	0	3	-7	14
CCN1CCN(CCOc2ccc(C)cc2C)CC1	0	78*	0	4	-6	-2
CCCC(=O)NC(NC(=S)Nc1ccccc1C(=O)O)C(Cl)(Cl)Cl (configuration not stated)	0	14	0	7	·	·
CCC(C)(C(=O)NC1CCCCC1)N(CC1CCCO1)C(=O)c1ccc(=O)[nH]c1 (configuration not stated)	0	79*	-1	4	-7	-4
CC1=C(C(=O)Nc2ccc(F)c(F)c2)C(c2ccccc2Cl)NC(=S)N1 (configuration not stated)	0	6	3	15	·	·
COc1cc(C2C(C#N)=C(N)Oc3n[nH]c(-c4cccc([N+](=O)[O-])c4)c32)cc(OC)c1OC(C)=O (configuration not stated)	0	-6	-1	-8	·	·
Cc1ccn2c(NCC3CCCO3)c(-c3ccc(O)cc3O)nc2c1 (configuration not stated)	0	89*	-1	-3	84*	6	AlphaScreen DR=>6.5
CCOC(=O)c1c(NC(=O)c2nn(C)cc2[N+](=O)[O-])sc2c1CCCC2	0	17	-1	-1	·	·
C=CCNCCOCCOc1c(C)cccc1C(C)(C)C	0	68*	-1	-8	-7	-6
CCOc1ccc2c(c1)c1nnc(SCC(=O)N3CCCCC3)nc1n2C	0	11	2	5	·	·
O=C(CCC1CCCCC1)Nc1ccc(S(=O)(=O)N2CCOCC2)cc1	0	0	1	2	·	·
SMILES	FBW7 act	MITF inh	GPR151 activ	TEAD-YAP inh	MITF inh conf	AlphaScreen intf2	others
NC(=O)c1ccc(NC(=O)CSc2nc3ccccc3s2)cc1	0	1	2	1	·	·
COc1ccc(/C(N)=N/OC(=O)c2ccc(C(C)(C)C)cc2)cc1	0	11	-1	8	·	·
CC1CC(=O)C2=C(C1)OC(N)=C(C#N)C2c1ccc2ccccc2c1 (configuration not stated)	0	19	1	10	·	·
COc1cccc(C2=Nn3c(nnc3-c3ccccc3O)SC2)c1	1	-8	-1	-1	·	·
COC(=O)c1c(NC(=O)c2cc([N+](=O)[O-])ccc2Cl)sc2c1CCCC2	0	16	0	-5	·	·
COc1cccc(/C=c2\sc3nc(-c4cccnc4)nn3c2=O)c1OC	0	3	0	0	·	·
CC1=C(C#N)C(c2cccc(I)c2)C2=C(CCCC2=O)N1 (configuration not stated)	0	-5	0	6	·	·
O=[N+]([O-])c1nn(Cc2ccccc2Cl)cc1Br	0	5	0	8	·	·
O=C1CC(N2CCN(c3ccc(Cl)cc3)CC2)C(=O)N1CCc1ccccc1 (configuration not stated)	0	53*	1	-8	-4	-2
CCN1CCN(c2ncn(-c3ccc(Nc4nccc(-c5cc(N6CCOCC6)cc(C(F)(F)F)c5)n4)cc3)n2)CC1	0	7	-1	-6	·	·
CCCN1CCN(c2cc(NCCO)c3c4c(onc24)-c2ccccc2C3=O)CC1	0	24	-2	21	·	·
O=C(CN1CCCCCC1)Nc1ccc(N2CCCC2)cc1	0	53*	0	-21	7	25
Nc1nc2ccc(Cc3nc4ccccc4o3)cc2s1	0	-17	1	-54	·	·
CCN(C(=O)C1COc2ccccc2O1)C12CC3CC(CC(C3)C1)C2 (configuration not stated)	0	61*	-2	5	71*	1	AlphaScreen DR=>6.8
CCc1ccc(CN2CCN(S(=O)(=O)c3ccc(C)cc3)CC2)cc1	1	58*	1	0	7	7
O=C(O)CCCCC1SCC2NC(=O)NC21 (configuration not stated)	0	122*	-1	-2	124*	101*
O=C(CN1CCOCC1)Nc1ccc([N+](=O)[O-])cc1C(=O)Nc1ccccc1F	0	4	3	6	·	·
COc1ccc(S(=O)(=O)N(C)CC(=O)NCc2ccncc2)cc1C	0	3	-2	2	·	·
Cc1ccc(/C(O)=C2\C(=O)C(=O)N(Cc3cccnc3)C2c2ccccc2)cc1 (configuration not stated)	0	-4	-1	5	·	·
Cc1nn(C2CCS(=O)(=O)C2)c(Cl)c1CNCc1ccccc1 (configuration not stated)	0	58*	2	2	5	-5
CC1CCCN(CCOc2ccccc2[N+](=O)[O-])C1 (configuration not stated)	0	54*	-1	6	2	5
